# About 8,800 targets were measured; listed, in parts, are those with a hit and a random draw of the rest. About 0.5% of all pairs of compound and target were hits. Values without a mark were called inactive.
# How the values were obtained:
# Assay in all cases: log2 fold change, soluble protein after heating vs DMSO (PISA); higher = thermal stabilisation; K562 lysate, 10 uM; active = over 0.2 and 3.5 SD of the protein, either way, in both replicates (recomputed)
# erlotinib = compound: C#Cc1cccc(Nc2ncnc3cc(OCCOC)c(OCCOC)cc23)c1 [erlotinib]
# How it was run: (§1)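 A 30 min treatment with 10 μM compound was applied to crude K562 extract at 1 mg/mL protein in PBS pH 7.4 with 1 mM MgCl2. Heating for 3 min spanned 48°C-58°C, after which aliquots were pooled, adjusted to 0.5% NP-40 at 4°C and spun at 21,000xg for 90 min. TMTpro 16plex LC-MS/MS of the supernatant, with channel sums equalised, gave values recorded as log-two fold change in thermal stability against solvent controls, from duplicates.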
# [1] = compound: C/C(=N\NC(=O)C1=CC(=CC=C1)S(=O)(=O)N2CCOCC2)/C3=C(C=CC(=C3)Cl)O
# How it was run: as §1
# [2] = compound: C1=CC(=CC=C1C2=NC3=C(N2)C=C(C=C3)C(=O)N)OC4=CC=C(C=C4)Cl
# How it was run: as §1
# [3] = compound: C1=CC2=C(C=CC(=C2)/C=C\3/C(=O)NC(=NCC4=CC=CS4)S3)N=C1
# How it was run: as §1
# [4] = compound: C1=CC2=NC=CN=C2C=C1/C=C/3\C(=O)NC(=O)S3
# How it was run: as §1
# [5] = compound: C1=CC=C(C=C1)C2=NC(=C(N2)C3=CC=NC=C3)C4=CC(=C(C=C4)Cl)O
# How it was run: as §1
# [6] = compound: C1=CC=C2C(=C1)C3=NNC4=CC=CC(=C43)C2=O
# How it was run: as §1
# [7] = compound: C1CCN(C1)C(=O)NC2=CC=CC(=C2)NC3=NC=C(C(=N3)NCCC4=CN=CN4)Br
# How it was run: as §1
# [8] = compound: C1CN(CCC1(CC2=CC=C(C=C2)Cl)N)C3=NC=NC4=C3C=CN4
# How it was run: as §1
# IRAK-1-4 Inhibitor I = compound: C1COCCN1CCN2C3=CC=CC=C3N=C2NC(=O)C4=CC(=CC=C4)[N+](=O)[O-] [IRAK-1-4 Inhibitor I]
# How it was run: as §1
# Chain of UniProt O75376 (O75376 whole entry, looked up): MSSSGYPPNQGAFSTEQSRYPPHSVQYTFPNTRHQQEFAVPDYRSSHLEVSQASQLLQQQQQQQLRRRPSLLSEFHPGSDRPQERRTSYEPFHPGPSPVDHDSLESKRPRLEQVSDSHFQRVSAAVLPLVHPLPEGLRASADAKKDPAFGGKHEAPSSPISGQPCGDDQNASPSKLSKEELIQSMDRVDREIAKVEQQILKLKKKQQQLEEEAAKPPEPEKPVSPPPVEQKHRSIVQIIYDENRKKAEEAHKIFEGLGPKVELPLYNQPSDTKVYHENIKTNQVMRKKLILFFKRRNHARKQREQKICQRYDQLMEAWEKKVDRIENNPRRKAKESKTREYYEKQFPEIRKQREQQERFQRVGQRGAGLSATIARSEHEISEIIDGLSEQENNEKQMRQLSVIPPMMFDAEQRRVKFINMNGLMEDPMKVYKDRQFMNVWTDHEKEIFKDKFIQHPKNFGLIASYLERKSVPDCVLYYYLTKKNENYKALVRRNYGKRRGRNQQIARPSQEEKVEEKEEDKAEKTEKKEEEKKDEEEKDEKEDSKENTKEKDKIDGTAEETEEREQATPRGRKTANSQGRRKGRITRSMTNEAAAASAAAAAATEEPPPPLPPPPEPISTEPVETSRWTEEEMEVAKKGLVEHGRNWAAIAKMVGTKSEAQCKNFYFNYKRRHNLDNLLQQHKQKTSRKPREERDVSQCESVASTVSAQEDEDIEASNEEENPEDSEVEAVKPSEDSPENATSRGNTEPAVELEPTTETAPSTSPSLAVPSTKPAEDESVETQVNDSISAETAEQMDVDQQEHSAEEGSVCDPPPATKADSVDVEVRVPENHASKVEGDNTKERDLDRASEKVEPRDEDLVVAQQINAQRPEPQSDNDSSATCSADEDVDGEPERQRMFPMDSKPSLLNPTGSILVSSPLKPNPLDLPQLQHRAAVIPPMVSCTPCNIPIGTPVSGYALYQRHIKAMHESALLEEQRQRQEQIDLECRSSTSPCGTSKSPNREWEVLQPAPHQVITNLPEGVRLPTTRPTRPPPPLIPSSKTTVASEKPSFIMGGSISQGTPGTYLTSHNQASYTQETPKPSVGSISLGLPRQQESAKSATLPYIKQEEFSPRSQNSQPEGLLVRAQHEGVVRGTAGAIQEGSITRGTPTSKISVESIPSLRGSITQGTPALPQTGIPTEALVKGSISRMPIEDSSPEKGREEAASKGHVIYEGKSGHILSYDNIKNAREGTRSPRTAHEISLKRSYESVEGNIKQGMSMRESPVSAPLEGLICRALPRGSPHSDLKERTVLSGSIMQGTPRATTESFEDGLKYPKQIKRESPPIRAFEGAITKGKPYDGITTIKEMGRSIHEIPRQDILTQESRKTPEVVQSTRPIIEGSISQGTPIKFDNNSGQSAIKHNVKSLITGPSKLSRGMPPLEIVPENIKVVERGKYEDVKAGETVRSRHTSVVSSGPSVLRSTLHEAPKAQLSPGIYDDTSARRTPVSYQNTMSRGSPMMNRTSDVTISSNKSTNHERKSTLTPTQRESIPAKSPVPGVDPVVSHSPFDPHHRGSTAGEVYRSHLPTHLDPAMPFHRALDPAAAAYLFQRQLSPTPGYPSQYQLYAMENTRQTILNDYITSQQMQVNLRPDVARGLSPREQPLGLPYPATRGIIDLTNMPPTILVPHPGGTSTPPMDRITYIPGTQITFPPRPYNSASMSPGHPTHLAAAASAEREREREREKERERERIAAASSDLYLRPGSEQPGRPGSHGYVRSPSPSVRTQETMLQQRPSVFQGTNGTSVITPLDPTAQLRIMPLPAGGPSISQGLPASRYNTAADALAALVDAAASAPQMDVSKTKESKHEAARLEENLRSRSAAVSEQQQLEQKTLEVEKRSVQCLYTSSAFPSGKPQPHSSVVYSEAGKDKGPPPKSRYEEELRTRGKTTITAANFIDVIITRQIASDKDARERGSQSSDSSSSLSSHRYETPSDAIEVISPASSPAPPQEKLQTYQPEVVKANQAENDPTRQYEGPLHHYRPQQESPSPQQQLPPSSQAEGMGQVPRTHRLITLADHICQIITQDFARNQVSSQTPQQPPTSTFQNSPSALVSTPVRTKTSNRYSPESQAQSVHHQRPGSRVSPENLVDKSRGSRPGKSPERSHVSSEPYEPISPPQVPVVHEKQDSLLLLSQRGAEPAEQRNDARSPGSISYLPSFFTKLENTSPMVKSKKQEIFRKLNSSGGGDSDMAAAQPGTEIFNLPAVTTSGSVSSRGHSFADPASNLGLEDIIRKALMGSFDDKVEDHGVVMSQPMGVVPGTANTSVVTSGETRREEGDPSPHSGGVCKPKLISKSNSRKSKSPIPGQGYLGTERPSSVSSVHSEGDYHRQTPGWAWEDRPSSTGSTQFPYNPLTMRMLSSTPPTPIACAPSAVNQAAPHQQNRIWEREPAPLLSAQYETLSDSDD
# Chain of UniProt P20585 (P20585 whole entry, looked up): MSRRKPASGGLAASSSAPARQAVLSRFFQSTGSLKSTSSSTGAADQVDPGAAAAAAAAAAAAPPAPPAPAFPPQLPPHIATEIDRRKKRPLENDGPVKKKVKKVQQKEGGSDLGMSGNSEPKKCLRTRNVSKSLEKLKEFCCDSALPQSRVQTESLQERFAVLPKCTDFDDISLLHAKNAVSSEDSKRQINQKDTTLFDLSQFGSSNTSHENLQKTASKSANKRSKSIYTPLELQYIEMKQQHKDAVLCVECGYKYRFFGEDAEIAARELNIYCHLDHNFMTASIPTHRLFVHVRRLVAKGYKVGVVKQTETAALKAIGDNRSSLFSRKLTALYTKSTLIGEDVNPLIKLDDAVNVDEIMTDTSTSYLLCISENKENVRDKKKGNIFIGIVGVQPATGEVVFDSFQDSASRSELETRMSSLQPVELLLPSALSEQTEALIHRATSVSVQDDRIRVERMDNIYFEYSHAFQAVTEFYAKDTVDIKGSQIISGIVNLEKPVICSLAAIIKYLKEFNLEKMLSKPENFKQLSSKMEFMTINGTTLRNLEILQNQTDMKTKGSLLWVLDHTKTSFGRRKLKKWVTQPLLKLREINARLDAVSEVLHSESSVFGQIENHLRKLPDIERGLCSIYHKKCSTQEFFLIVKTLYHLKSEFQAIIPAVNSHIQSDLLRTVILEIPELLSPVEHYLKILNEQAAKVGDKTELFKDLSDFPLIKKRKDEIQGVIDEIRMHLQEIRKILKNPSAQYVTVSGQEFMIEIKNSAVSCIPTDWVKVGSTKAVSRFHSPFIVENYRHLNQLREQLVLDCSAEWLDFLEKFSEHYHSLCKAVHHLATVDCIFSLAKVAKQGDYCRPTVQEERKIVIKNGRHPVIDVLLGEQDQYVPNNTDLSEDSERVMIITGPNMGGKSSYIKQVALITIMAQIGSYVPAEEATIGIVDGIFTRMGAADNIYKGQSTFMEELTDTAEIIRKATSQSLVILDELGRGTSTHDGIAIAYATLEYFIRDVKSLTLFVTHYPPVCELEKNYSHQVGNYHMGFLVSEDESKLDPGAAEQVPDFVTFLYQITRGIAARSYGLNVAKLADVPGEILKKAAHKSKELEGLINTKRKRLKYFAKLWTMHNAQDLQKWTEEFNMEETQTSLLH
# Chain of UniProt Q15233 (Q15233 whole entry, looked up): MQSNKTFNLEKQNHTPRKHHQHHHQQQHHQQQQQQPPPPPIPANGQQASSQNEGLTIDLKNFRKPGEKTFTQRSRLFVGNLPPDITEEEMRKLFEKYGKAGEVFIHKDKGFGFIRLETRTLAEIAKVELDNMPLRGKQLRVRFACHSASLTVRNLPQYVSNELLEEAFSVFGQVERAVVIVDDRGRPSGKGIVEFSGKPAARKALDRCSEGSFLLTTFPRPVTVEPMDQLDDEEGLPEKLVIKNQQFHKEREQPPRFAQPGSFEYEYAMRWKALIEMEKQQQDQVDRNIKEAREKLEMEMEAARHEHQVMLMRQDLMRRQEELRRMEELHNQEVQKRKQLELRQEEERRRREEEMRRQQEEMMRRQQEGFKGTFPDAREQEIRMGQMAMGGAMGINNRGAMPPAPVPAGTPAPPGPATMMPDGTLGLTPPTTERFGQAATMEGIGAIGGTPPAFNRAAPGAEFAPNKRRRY
# Chain of UniProt P28331 (P28331 whole entry, looked up): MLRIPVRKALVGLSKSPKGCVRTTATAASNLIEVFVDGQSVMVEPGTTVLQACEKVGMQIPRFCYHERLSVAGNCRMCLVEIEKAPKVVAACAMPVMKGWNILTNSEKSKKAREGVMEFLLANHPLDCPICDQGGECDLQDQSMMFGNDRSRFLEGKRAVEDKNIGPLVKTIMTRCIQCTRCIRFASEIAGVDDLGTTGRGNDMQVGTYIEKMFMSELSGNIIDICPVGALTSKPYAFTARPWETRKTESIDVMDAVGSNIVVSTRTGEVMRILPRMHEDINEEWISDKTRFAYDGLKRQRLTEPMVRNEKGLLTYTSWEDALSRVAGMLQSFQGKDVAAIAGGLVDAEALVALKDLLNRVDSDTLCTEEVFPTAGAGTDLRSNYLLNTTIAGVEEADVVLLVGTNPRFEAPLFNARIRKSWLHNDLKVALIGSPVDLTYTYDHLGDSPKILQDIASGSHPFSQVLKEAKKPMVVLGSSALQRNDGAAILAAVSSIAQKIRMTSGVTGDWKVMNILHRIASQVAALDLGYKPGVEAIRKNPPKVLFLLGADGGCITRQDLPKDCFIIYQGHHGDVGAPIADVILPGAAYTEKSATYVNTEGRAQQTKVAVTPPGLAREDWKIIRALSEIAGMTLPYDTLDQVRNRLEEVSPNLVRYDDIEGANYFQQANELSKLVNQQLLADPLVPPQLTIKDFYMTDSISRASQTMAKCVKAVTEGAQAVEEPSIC
# Chain of UniProt Q9Y6C9 (Q9Y6C9 whole entry, looked up): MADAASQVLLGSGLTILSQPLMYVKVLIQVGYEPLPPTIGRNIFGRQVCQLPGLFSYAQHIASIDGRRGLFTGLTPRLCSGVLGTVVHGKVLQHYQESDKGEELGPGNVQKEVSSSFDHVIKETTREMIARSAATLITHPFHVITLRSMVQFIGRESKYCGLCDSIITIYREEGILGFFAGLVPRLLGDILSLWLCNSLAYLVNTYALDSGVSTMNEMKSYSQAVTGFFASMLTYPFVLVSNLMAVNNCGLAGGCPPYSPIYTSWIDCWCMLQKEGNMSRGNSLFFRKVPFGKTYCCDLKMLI
Target,log2 fold change (erlotinib),log2 fold change [1],log2 fold change [2],log2 fold change [3],log2 fold change [4],log2 fold change [5],log2 fold change [6],log2 fold change [7],log2 fold change [8],log2 fold change (IRAK-1-4 Inhibitor I)
MT-ND1 (UniProt P03886),-0.061,-0.227,-0.14,0.055,-0.036,-0.005,0.061,-0.038,0.02,0.004
NFKBIB (UniProt Q15653),0.113,-0.135,0,0.03,0.025,-0.026,0.06,0.016,-0.008,0.052
NONO (UniProt Q15233),0.021,-0.048,0,-0.006,-0.017,0.025,-0.027,0.014,0.002,0.005
NOB1 (UniProt Q9ULX3),0.011,-0.028,0.012,-0.016,-0.02,0.023,-0.016,-0.016,-0.027,0.011
PAK1 (UniProt Q13153),0.043,0.018,0.01,-0.017,0.01,-0.014,0.018,0.028,0.041,-0.007
NCAPG2 (UniProt Q86XI2),0.023,-0.026,-0.019,0.001,0.006,-0.004,-0.026,0.023,-0.016,0.004
PAN2 isoform 2 (UniProt Q504Q3),0,-0.007,-0.015,-0.005,0.052,0.03,0,-0.017,-0.031,0.006
NUP98 (UniProt P52948),-0.018,0.017,0.023,-0.026,0.005,-0.079,-0.004,0.015,0.021,0.002
MYOM1 (UniProt P52179),-0.015,0.033,-0.062,-0.228,-0.076,-0.009,0.098,-0.023,0.142,0.503 (active)
NDC1 (UniProt Q9BTX1),-0.002,0.015,0.026,0.047,0.031,-0.005,-0.077,0.013,0.024,0.026
MYH11 isoform 2 (UniProt P35749),-0.015,0.035,0.027,-0.002,-0.092,0.142,-0.038,-0.036,0.047,0.013
PARD3 (UniProt Q8TEW0),0.1,-0.288,0.051,-0.146,-0.029,0.021,0.007,0.067,0.017,0.028
NOC2L (UniProt Q9Y3T9),-0.036,-0.013,-0.018,-0.029,0.027,0.031,0.077,-0.009,-0.004,-0.046
NACC1 (UniProt Q96RE7),-0.006,0.038,0.036,-0.023,-0.004,0.01,-0.011,0.023,-0.014,0.009
MRPL58 (UniProt Q14197),0.025,-0.005,0.054,-0.003,0.01,-0.002,-0.025,-0.078,0.043,-0.012
MSH2 (UniProt P43246),0.003,0.018,-0.028,0.028,0.013,0.017,-0.019,-0.01,0.012,-0.009
"MTHFD1, A0A384N5Y3",0.024,0.041,-0.004,0.04,0.029,0.02,-0.039,0.021,0.015,0.002

Target,log2 fold change (erlotinib),log2 fold change [1],log2 fold change [2],log2 fold change [3],log2 fold change [4],log2 fold change [5],log2 fold change [6],log2 fold change [7],log2 fold change [8],log2 fold change (IRAK-1-4 Inhibitor I)
NDUFS1 isoform 2 (UniProt P28331),-0.006,0.033,-0.045,0.025,0.027,-0.033,-0.027,-0.052,0.006,0.006
MRPS31 (UniProt Q92665),-0.015,-0.042,0.056,0.042,-0.021,-0.028,-0.048,-0.022,0.02,0.005
NARS2 (UniProt Q96I59),-0.027,-0.034,-0.045,0.031,0.022,-0.021,-0.04,0.027,-0.027,-0.088
NTMT1 (UniProt Q9BV86),0.002,0.031,0.02,0.055,-0.001,-0.002,0.014,0.021,0.042,-0.033
NSUN7 (UniProt Q8NE18),-0.037,-0.271,0.019,-0.095,0.198,-0.031,-0.087,-0.026,-0.042,0.068
MTCH2 (UniProt Q9Y6C9),0.004,0.051,-0.081,-0.032,-0.06,-0.004,-0.031,-0.033,-0.011,0.027
NCAPG (UniProt Q9BPX3),-0.008,-0.018,-0.004,-0.01,-0.007,0.006,-0.026,0.002,0.013,-0.011
OTUD7B (UniProt Q6GQQ9),0.028,-0.06,0.075,-0.026,-0.017,-0.006,-0.076,-0.002,0.032,-0.039
NAA30 (UniProt Q147X3),0.015,-0.027,0.061,0.026,-0.007,-0.046,-0.038,-0.088,-0.031,0.085
MSI2 (UniProt Q96DH6),-0.04,-0.277,0.035,-0.047,0.084,-0.034,-0.011,0.03,0.027,0.057
OGT (UniProt O15294),0.021,0.053,0.01,-0.008,0.008,0.024,-0.021,-0.006,0.02,-0.017
PANK1 (UniProt Q8TE04),-0.003,-0.048,0.033,0.026,0.098,0.015,-0.069,-0.036,0.054,-0.061
NCOR1 (UniProt O75376),0.011,-0.05,0.081,0.004,-0.014,-0.041,-0.001,0.009,0.019,0.022
MYO1C (UniProt O00159),-0.002,-0.005,0.003,0.017,0.006,0.047,-0.003,-0.021,-0.032,-0.055
MSH3 (UniProt P20585),-0.046,-0.021,0.042,0.011,-0.025,0.007,-0.026,-0.038,0.058,0.004
NEK7 (UniProt Q8TDX7),-0.004,0.042,-0.083,0,0.01,0.053,0.103,0.011,-0.005,0.032
NFATC2IP (UniProt Q8NCF5),0.001,0.026,-0.036,0.006,0.016,0.031,-0.071,0.013,-0.016,-0.009
